# Measured values reported in PubChem BioAssay (EPA / NIEHS).
# Results filed as inconclusive are left out. Active and inactive are the calls of the source. Rule for the calls, unless noted: active = hit-call score of the fitted dose curve at least 0.9, where 1 is the maximum; inactive = score below 0.9.
# Columns and labels:
# [1] = CCTE_Harrill_HTTr_Viability_MCF7: CCTE's 6-hour Cell Viability Assessment for the High-Throughput Transcriptomics (HTTr) Platform, in MCF-7 cells cultured in DMEM + 10% fetal bovine serum, Harrill Lab (AID 2284010)
# Method in brief: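 Propidium iodide exclusion, imaged by high-content analysis, gauged viability after a six-hour exposure across eight concentrations. Cells were MCF-7 grown in DMEM with 10% fetal bovine serum; fits run in both directions against DMSO.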
# [2] = CCTE_Harrill_HTTr_Apoptosis_MCF7: CCTE's 6-hour Apoptosis Assessment for the High-Throughput Transcriptomics (HTTr) Platform, in MCF-7 cells cultured in DMEM + 10% fetal bovine serum, Harrill Lab (AID 2284011)
# Method in brief: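 MCF-7 cells in DMEM + 10% fetal bovine serum were exposed to chemicals for 6 hours over an eight-point dilution series. Caspase-3/7 activation was imaged by high content imaging with CellEvent Caspase 3/7 Green; bidirectional fitting used DMSO as baseline.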
# [3] = CCTE_Harrill_HTTr_CellCount_MCF7: CCTE's Cell Proliferation Assessment for the High-Throughput Transcriptomics (HTTr) Platform, Harrill Lab (AID 2284012; active = hit-call score of the fitted dose curve at least 0.9, where 1 is the maximum;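 note: cells exposed to compound for six hours; intended direction is loss of nuclei count meaning fewer cells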)
# Method in brief: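 Cell count from high-content imaging of Hoechst-labeled nuclei serves as viability/growth readout. Chemicals were applied to MCF-7 cells in eight concentrations for six hours, with fitting in both directions relative to DMSO.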
SMILES,outcome [1],outcome [2],outcome [3]
CCCC(=O)OCCC(C)C,inactive,inactive,inactive
CCN(Cc1cccnc1)C(=O)c1cccc(Cl)c1[C@]1(C)C(=O)N(Cc2ccc(OC)cc2OC)c2ccc(Cl)cc21,inactive,inactive,
Cc1ccc(C(C)C)cc1,inactive,,inactive
Oc1ccccc1,inactive,inactive,inactive
CCCCCCCC[Si](OCC)(OCC)OCC,inactive,inactive,inactive
